Source: PubChem BioAssay
The source made the active and inactive calls. Unless noted, the rule behind the calls is not given here.

How the values were obtained:
[1] = kinase inhibitors against Plasmodium liver-stage infection, cell-based, known kinase inhibitor set, luminescence, hepatoma host viability (AID 624392); details: Plasmodium liver stage in hepatoma cells, luciferase luminescence, concentration not given here; liver cell % of control: measured here: host liver cell viability; parasite % of control: stronger effect = lower value;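 note: infected cells incubated roughly two days before readout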
[2] = modulators of glucocorticoid suppression of NF-kB, cell-based, luciferase, IL-1B stimulus, dexamethasone (AID 624486); details: NF-kB luciferase reporter, IL-1B + dexamethasone, luminescence; percent of negative control (+Dex): actives lie on both sides, concentration not given here; z-score: measured here: IL-1B alone, no Dex;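 for percent of negative control (+Dex): 100% = mean signal of vehicle control wells on the plate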
[3] = kinase inhibitors altering Pseudomonas killing of worms, whole organism (AID 651566);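 note: tested at 14 µM; sign flipped so higher z means a lower ratio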; details: C. elegans killed by P. aeruginosa, survival ratio
[4] = activators of macrophage pro-inflammatory response, cell-based, murine, luminescence (AID 652131); details: murine macrophage pro-inflammatory reporter, stronger effect = higher value
[5] = biological target: Cellular tumor antigen p53 (Homo sapiens) (UniProt P04637); experiment: kinase inhibitors altering GFP-p53 stability in HPV16-positive cells, imaging, known kinase inhibitor set, EGFP/DsRed ratio (AID 1053116); details: stronger effect = higher value; EGFP object count: measured here: GFP-p53 positive objects count;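 note: cells exposed to compounds for 24 h at 37 °C before reading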
Chain of Cellular tumor antigen p53 (Homo sapiens) (P04637 whole entry, looked up): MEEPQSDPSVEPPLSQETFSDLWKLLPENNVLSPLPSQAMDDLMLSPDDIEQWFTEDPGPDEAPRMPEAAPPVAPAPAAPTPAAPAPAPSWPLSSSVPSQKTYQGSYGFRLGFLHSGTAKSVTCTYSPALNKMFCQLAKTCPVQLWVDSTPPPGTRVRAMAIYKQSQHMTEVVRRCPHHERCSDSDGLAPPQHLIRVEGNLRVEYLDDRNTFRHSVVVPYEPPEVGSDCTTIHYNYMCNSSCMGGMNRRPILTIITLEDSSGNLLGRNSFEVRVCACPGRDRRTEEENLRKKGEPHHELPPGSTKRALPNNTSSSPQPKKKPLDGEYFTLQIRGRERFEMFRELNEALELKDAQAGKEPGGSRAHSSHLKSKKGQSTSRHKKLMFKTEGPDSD

[6] = IRF3 reporter activation in THP-1 macrophages, cell-based, PMA-stimulated THP-1, luminescence (AID 1053176); details: PMA-differentiated THP-1, IRF3 reporter luminescence; stronger effect = higher value
[7] = survival rescue of mitochondrial mutant cells in low glucose, primary screen, MELAS cybrids, Rieske KO mouse fibroblasts, CellTiter-Glo (AID 1508586;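 active = mean z-score across replicates of 1.96 or higher in either the MELAS or the Rieske mutant cell line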;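 note: z relative to plate mean and SD of compound and empty wells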)
[8] = MELAS cybrid survival, CellTiter-Glo 48 h, stronger effect = higher value
[9] = Rieske KO mouse fibroblast survival, CellTiter-Glo 72 h

Compound	liver cell % of control [1]	parasite % of control [1]	percent of negative control (+Dex) [2]	z-score [2]	z-score [3]	z-score [4]	EGFP object count [5]	EGFP/DsRed ratio [5]	fraction signal [6]	z-score [7, 8]	z-score [7, 9]
CC1(C)CC(n2cnc(-c3ccc(F)cc3)c2-c2ccnc(N)n2)CC(C)(C)N1	79.9%	131% (inactive)	110% (inactive)	1.77	0.485 (inactive)	1.82 (inactive)	4	0.0677 (inactive)	0.0175 (inactive)	-0.417 (inactive)	0.00971
CCc1nccc2c1nc(-c1nonc1N)n2CC	89.7%	130% (inactive)	67% (inactive)	-2.37	-0.475 (inactive)	-0.569 (inactive)	2.5	0.0232 (inactive)	0.005 (inactive)	0.0182 (inactive)	-0.326
CN(C)CCNC(=O)Nc1ccc(N(C)c2ccnc(Nc3ccc(CS(C)(=O)=O)cc3)n2)cc1	111%	94.7% (inactive)	101% (inactive)	-0.235	-0.12 (inactive)	3.19 (inactive)	1	0.0718 (inactive)	0.0045 (inactive)	-0.741 (inactive)	-0.109
Nc1nonc1-c1nc2cnccc2n1C1CCCCC1	69%	61.4% (inactive)	29.5% (active)	-7.08	-0.155 (inactive)	-0.857 (inactive)	3.5	0.0658 (inactive)	-0.002 (inactive)	-0.132 (inactive)	-0.207
NS(=O)(=O)c1ccc(N=Nc2c(=O)[nH]c3ccc4[nH]cccc4c23)cc1	108%	91% (inactive)	144% (active)	1.98	1.48 (inactive)	-1.63 (inactive)	1.5	0.0128 (inactive)	-0.0065 (inactive)	2.43 (active)	0.199
COC(=O)Nc1nc2ccc(Oc3ccc(NC(=O)Nc4cccc(C(=O)O)c4)cc3)cc2[nH]1	122%	180% (inactive)	118% (inactive)	1.69	0.33 (inactive)	-0.479 (inactive)	5.5	0.0528 (inactive)	-0.002 (inactive)	-0.776 (inactive)	-0.262
CCn1c(-c2nonc2N)nc2c(C#CC(C)(C)O)ncc(OC3CCNCC3)c21	78%	13.9% (active)	89% (inactive)	-0.435	0.17 (inactive)	3.47 (inactive)	10.5	0.266 (inactive)	0.001 (inactive)	-0.105 (inactive)	-0.284
COc1cccc(-n2cnc3c(N/N=C/c4ccncc4)ncnc32)c1	88.9%	105% (inactive)	104% (inactive)	0.5	-1.34 (inactive)	-0.055 (inactive)	1.5	0.0324 (inactive)	0.0015 (inactive)	2.14 (active)	0.0192
COc1ccc(Nc2ncc(-c3ccccc3)o2)cc1OC	152%	101% (inactive)	154% (inactive)	4.41	-0.885 (inactive)	4.21 (inactive)	3	0.0153 (inactive)	-0.0085 (inactive)	1.52 (inactive)	0.00272
CS(=O)(=O)CCNCc1nc(-c2ccc3ncnc(Nc4ccc(OCc5cccc(C(F)(F)F)c5)cc4)c3c2)cs1	96.4%	93.1% (inactive)	91.5% (inactive)	-0.43	-0.1 (inactive)	0.202 (inactive)	4.5	0.116 (inactive)	-0.002 (inactive)	0.123 (inactive)	-0.291
C[C@@H](Oc1cc(-n2cnc3ccc(OCC4CCN(C)CC4)cc32)sc1C(N)=O)c1ccccc1C(F)(F)F	80.7%	130% (inactive)	98.5% (inactive)	-0.76	-1.17 (inactive)	-2 (inactive)	12	0.346 (inactive)	-0.0025 (inactive)	0.571 (inactive)	0.279
CN1CCN(Cc2ccc(-c3cc4ncnc(Nc5ccc(OCc6cccc(F)c6)c(Cl)c5)c4s3)o2)CC1	69.8%	97% (inactive)	86.5% (inactive)	-0.395	0.455 (inactive)	-0.527 (inactive)	11.5	0.213 (inactive)	0.006 (inactive)	0.235 (inactive)	-0.538
CCn1c(-c2nonc2N)nc2cncc(C(=O)N3CC[C@H](N)C3)c21	108%	146% (inactive)	76.5% (inactive)	-2.08	-0.435 (inactive)	1.55 (inactive)	4	0.0807 (inactive)	-0.0035 (inactive)	-0.752 (inactive)	-0.175
CC1=C(C(=O)Nc2ccc3n[nH]c(C)c3c2)C(c2ccc(C(F)(F)F)cc2)CC(=O)N1 (stereo not drawn)	99.2%	202% (inactive)	82.5% (inactive)	-1.14	0.355 (inactive)	-0.104 (inactive)	2.5	0.0851 (inactive)	-0.006 (inactive)	-0.0625 (inactive)	-0.632
NS(=O)(=O)c1cccc(N=Cc2c(O)[nH]c3ccccc23)c1	80.7%	106% (inactive)	89.5% (inactive)	0.485	-1.3 (inactive)	1.25 (inactive)	7	0.162 (inactive)	-0.0005 (inactive)	1.07 (inactive)	-0.155
O=C(Nc1n[nH]c2cc(-c3cc(F)ccc3F)ccc12)C1CC1	90.7%	72.2% (inactive)	81% (inactive)	-0.38	-0.655 (inactive)	0.317 (inactive)	4	0.173 (inactive)	-0.0055 (inactive)	-0.186 (inactive)	-0.425
CC(C)c1ccc(Nc2nccc(-c3cnn4ncccc34)n2)cc1	146%	13.9% (active)	12.5% (active)	-8.57	0.07 (inactive)	-1.83 (inactive)	3.5	0.181 (inactive)	-0.005 (inactive)	0.723 (inactive)	-0.0455
CS(=O)(=O)CCNCc1ccc(-c2ccc3ncnc(Nc4ccc(OCc5cccc(F)c5)c(C(F)(F)F)c4)c3c2)o1	105%	99.7% (inactive)	106% (inactive)	1.84	0.48 (inactive)	-0.873 (inactive)	1	0.00783 (inactive)	-0.0125 (inactive)	-0.506 (inactive)	-0.463
CCn1c(-c2nonc2N)nc2c(C#CC(C)(C)O)nc(OC[C@@H](N)c3ccccc3)cc21	87.1%	48.7% (inactive)	108% (inactive)	3.72	0.96 (inactive)	-1.1 (inactive)	19.5	0.658 (inactive)	-0.0095 (inactive)	-0.774 (inactive)	0.238
c1ccc(Nc2ncc(-c3ccccc3)o2)cc1	98.7%	93.5% (inactive)	246% (active)	11.2	-1.27 (inactive)	0.128 (inactive)	5	0.0918 (inactive)	-0.011 (inactive)	1.22 (inactive)	-0.446
COc1cc(Nc2ncc(-c3ccccc3)o2)cc(OC)c1	105%	156% (inactive)	158% (inactive)	5.51	-1.38 (inactive)	1.77 (inactive)	3.5	0.0542 (inactive)	0.0025 (inactive)	0.0476 (inactive)	-0.415
Nc1nc(-c2cccc(Cl)c2)c(-c2ccc3ncccc3n2)s1	156%	115% (inactive)	103% (inactive)	0.42	-1.02 (inactive)	-0.477 (inactive)	2.5	0.0471 (inactive)	-0.0045 (inactive)	0.115 (inactive)	-0.0691
Cc1ccc(C(=O)NC2CC2)cc1-c1ccc2[nH]ncc2c1	103%	126% (inactive)	102% (inactive)	0.41	0.325 (inactive)	-0.645 (inactive)	3.5	0.141 (inactive)	0.0035 (inactive)	-0.239 (inactive)	-0.0886
O=C1NC(=O)C(c2ccc(Cl)cc2)=C1Nc1ccc(Cl)c(C(=O)O)c1	104%	127% (inactive)	92% (inactive)	0.785	0.035 (inactive)	0.277 (inactive)	4	0.0822 (inactive)	-0.003 (inactive)	-0.525 (inactive)	-0.308
CN1CCC(n2cnc(-c3ccc(F)cc3)c2-c2ccnc(NCCO)n2)CC1	86.8%	138% (inactive)	102% (inactive)	1.04	0.4 (inactive)	0.387 (inactive)	3.5	0.139 (inactive)	-0.0015 (inactive)	-0.289 (inactive)	-0.297
CCn1c(-c2nonc2N)nc2cncc(C(=O)N3CCNCC3)c21	101%	140% (inactive)	111% (inactive)	0.555	-0.355 (inactive)	0.864 (inactive)	8	0.129 (inactive)	-0.005 (inactive)	-0.623 (inactive)	0.0786
NC(=O)c1cc(-c2ccncc2)cc(-c2ccccc2)c1N	95.8%	55.5% (inactive)	52% (inactive)	-4.61	-0.845 (inactive)	-1.14 (inactive)	2.5	0.104 (inactive)	0.0085 (inactive)	-0.817 (inactive)	-0.475
c1ccc(COc2ccc(Nc3ncnc4ccc(-c5ccco5)cc34)cc2)cc1	99%	71.7% (inactive)	106% (inactive)	1.01	0.34 (inactive)	-1.14 (inactive)	3	0.073 (inactive)	0.006 (inactive)	-0.351 (inactive)	-0.356
